Screens from PubChem.
Shown are actives, neighbours in structure and some others; about 8% of the full set was active somewhere.
SW480 rereplic = DNA re-replication induction in SW480 cells; Potency, µM (doses to about 46.1 µM), for the others: top-dose re-replication activation, hits mostly activators; hit rate 1.8% among 340,000; SW480 DNA re-replication, Hoechst DNA content imaging, 48 h; AID 624297; also: % of control where 0% means no effect; nearly all actives have a fitted effect of over 55% in size
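Cells (250 per well) received 23 nL compound or DMSO by pin tool and were kept 48 hr at 37 C, 5% CO2. Nuclei were then stained with Hoechst for 40 min and scanned for DNA content.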
HT1080-NT tox = kills 2HG-producing HT-1080-NT fibrosarcoma cells; HT-1080-NT fibrosarcoma viability, CellTiter-Glo ATP luminescence, 48 h; Potency, µM (series often up to 46.1 µM), inactives show at the highest dose activity, negative = less viability, hits mostly cytotoxic; hit rate 1.6% among 360,000; AID 686970;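 also: NT is the 2HG producing partner of a matched IDH1 knockdown line; 0% = DMSO-treated cells and -100% = media-only wells without cells; nearly all actives have a fitted effect of over 55% in size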
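Fibrosarcoma NT cells, 750 per well in 5% FBS RPMI, were exposed to compound for 48 hours. Viability: CellTiter-Glo luminescence.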
HT1080 IDH1KD tx = HT-1080 IDH1 knockdown cell toxicity (counter line). AID 686971. HT-1080 IDH1 knockdown viability, ATP luminescence, 48 h. Potency, µM (top dose mostly 46.1 µM), inactives show top-dose activity, negative = toxicity, usual class: cytotoxic. hit rate 2% among 360,000;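 also: 0% = DMSO wells and -100% = cell-free medium wells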
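In this qHTS, HT-1080 cells depleted of IDH1 are exposed for 48 h at 37 °C to compound titrations. Toxicity is scored from CellTiter-Glo luminescence, with DMSO as full viability and medium alone as none.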
KB-V1 cytotox = kills drug-selected multidrug resistant KB-V1 cells | KB-V1 MDR cells viability, CellTiter-Glo, 72 h | Potency, µM (top dose mostly 46.1 µM), usual class: cytotoxic | hit rate 3.4% among 400,000; also: % is scaled to controls: 0 for no effect and ±100 for the full control effect; nearly all actives have a fitted effect of over 60% in size
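KB-V1 cells (P-gp-expressing MDR subline of KB-3-1) in phenol-red-free DMEM with 10% FBS were exposed to library compounds over a concentration series for 72 h at 37 degrees C. Viability read by CellTiter-Glo luminescence; concentration-effect curves fitted after normalization.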
MCF10A rereplic = DNA re-replication induction in MCF 10a cells. MCF 10A DNA re-replication, Hoechst nuclear intensity, 48 h. Potency, µM (doses to about 46.1 µM), without a hit: at the highest dose activity, positive = re-replication, actives largely listed as activators. hit rate 2.9% among 350,000. AID 624296; also: % of control where 0% means no effect; nearly all actives have a fitted effect of over 50% in size
KB-3-1 tox = kills parental KB-3-1 adenocarcinoma cells; AID 1347075; KB-3-1 viability, CellTiter-Glo ATP luminescence, 72 h; hit rate 1.4% among 400,000; Potency, µM (series often up to 46.1 µM), actives largely listed as cytotoxic; also: % is scaled to controls: 0 for no effect and ±100 for the full control effect; nearly all actives have a fitted effect of over 60% in size
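Screening of KB-3-1 cells (DMEM, 10% FBS, phenol-red free) ran from lowest to highest compound concentration; after 72 h at 37 °C viability was read luminescently and curves fitted.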
An asterisk follows results filed as active; i = inactive; ? = inconclusive; . = no result shown; [ ] = another dose, or the depositor's remark. Calls follow the shape of the dose curve; as a rule, active = well fitted curve in the direction sought with a large enough effect; inconclusive = small, poorly fitted or top-dose-only effect, or another doubt; inactive = no such curve, though single readings can be large; an effect the other way counts as inactive or inconclusive. Potency is read from the fitted curve at half-maximal effect.

SMILES	SW480 rereplic	HT1080-NT tox	HT1080 IDH1KD tx	KB-V1 cytotox	MCF10A rereplic	KB-3-1 tox
Cc1cc(Nc2ccccc2)nc2cc(O)ccc12	?	2%	13%	?	21µM*	?
CCCCC(=O)NC(Nc1sc2c(c1C(N)=O)CCCC2)(C(=O)OCC)C(F)(F)F (stereo not given)	2.9µM*	11%	9%	i	-9%	i
CCN(CC)c1ccc(/C=N/NS(=O)(=O)c2ccc(C)c([N+](=O)[O-])c2)cc1	-3%	-18%	-14%	i	10%	i
CSc1cccc(NC(=O)Cn2nnc(C(=O)NCCc3ccccc3)c2N)c1	.	.	.	i	.	i
O=C(NN1C(=O)c2ccccc2NC1c1ccc([N+](=O)[O-])o1)c1ccc(Br)cc1 (stereo not given)	?	4%	-2%	i	9.2µM*	i
COc1ccc2c(CNCc3ccco3)c(C(=O)O)n(Cc3cccc(F)c3)c2c1	.	.	.	i	.	?
CC(Sc1nc2cc([N+](=O)[O-])ccc2n1-c1ccc(F)cc1)C(=O)NCc1ccc2c(c1)OCO2 (stereo not given)	3%	-2%	-12%	5.8µM*	14%	i
Cc1ccc(CNC(=O)c2oc3ccc(S(=O)(=O)N4CCCC(C)C4)cc3c2C)cc1 (stereo not given)	.	.	.	i	.	i
O=C(NCc1cccnc1)c1cccc(S(=O)(=O)NCc2ccccc2)c1	-6%	6%	-1%	i	3%	i
CCn1c(=N)c(C(=O)NCC2CCCO2)cc2c(=O)n3cc(C)ccc3nc21 (stereo not given)	.	.	.	i	.	i
COc1ccc(-c2cc(C(=O)N/N=C/c3ccc4c(c3)OCO4)c3ccccc3n2)c(OC)c1	?	-21%	-23%	i	?	i
c1ccc(CNCCNCc2ccccc2)cc1	-1%	.	.	.	12%	.
N=C1N(c2ccccc2)C(=S)C(=Nc2ccccc2)N1c1ccccc1	?	2%	?	i	18µM*	i
CCC(Sc1nc2ccncc2[nH]1)C(=O)Nc1ccc(F)cc1 (stereo not given)	.	.	.	?	.	i
CC(C)(C)N(Cc1ccccc1)C(=O)COC(=O)C1CCN(c2ccc(C(F)(F)F)cn2)CC1	11%	?	-9%	?	0%	?
CCOC(=O)c1c(NC(=O)Cc2ccccc2)sc2c1CC(C)(C)NC2(C)C	2%	-22%	-11%	i	7%	i
COc1cccc(/C=N/NC(=O)CCCC(=O)Nc2ccc(Br)cc2)c1	-5%	-9%	-13%	15µM*	4%	i
CC(C)CN(C(=O)CSc1nnc(-c2cccs2)n1N)c1c(N)n(Cc2ccccc2)c(=O)[nH]c1=O	3%	5%	0%	i	-1%	i
CC1=C(C(=O)Nc2ccccn2)C(c2cccnc2)n2nnnc2N1 (stereo not given)	?	9%	14%	i	8.2µM*	i
c1ccc(C(Nc2cccnc2)c2ccccc2)cc1	1%	13%	13%	21µM*	1%	i
CC1CCC(C(C)C)C(OC(=O)C[n+]2cc(-c3ccc(Cl)cc3)n3c2CCCCC3)C1 (stereo not given)	?	21µM*	21µM*	i	?	?
Cc1cc(C)cc(NC(=O)CCn2c(=O)c3cccn3c3ccccc32)c1	-13%	-18%	?	?	8.2µM*	9.2µM*
c1ccc2c(-c3csc(-c4ccncc4)n3)c[nH]c2c1	21µM*	?	?	?	?	?
CCC(=O)NCCCc1nc2ccccc2n1Cc1ccccc1F	-43%	12%	2%	i	-13%	i
Cc1noc(C)c1COc1ccccc1C(=O)NCCc1ccccc1	-8%	0%	6%	?	5%	i
SMILES	SW480 rereplic	HT1080-NT tox	HT1080 IDH1KD tx	KB-V1 cytotox	MCF10A rereplic	KB-3-1 tox
Cc1ccc(-n2c(C)nnc2SCC(=O)N2CCc3ccccc3C2)cc1C	-4%	14%	0%	9.2µM*	-1%	i
Cc1cc(C)n(-c2ccc(C(=O)OCC(=O)Nc3cc(S(C)(=O)=O)ccc3Cl)cc2)n1	-5%	12%	17%	i	-2%	i
C=CCC[C@H](Cc1ccc(F)cc1)C(=O)OC[C@@H](Cc1c[nH]c2ccccc12)NC(=O)[C@H](CC=C)CC(=O)N(CCO)Cc1ccccc1	?	?	?	?	18µM*	?
COc1ccc(C(=O)Cc2ccc(OC)c(OC)c2)c(OC)c1	-5%	-9%	7%	13µM*	-10%	i
Cc1c(C(=O)NCc2ccc3c(c2)OCCO3)sc(=O)n1Cc1ccc2c(c1)OCO2	.	-16%	2%	?	.	i
COC(=O)c1ccc2c(=O)n(CC3CCCO3)c(SCC(=O)Nc3ccccc3OC)nc2c1 (stereo not given)	4%	3%	3%	3.3µM*	7%	i
CCCCN1CC[C@H]2C=CC[C@@H](C(=O)NCc3cccnc3)[C@H]2C1=O	.	.	.	i	.	i
CC(=NNc1nc2ccccc2o1)c1ncccn1	?	?	1.2µM*	?	?	1.8µM*
COCCCNC(=O)c1c[nH]c2ccc(S(=O)(=O)N3CCc4ccccc43)cc2c1=O	-3%	?	?	i	-6%	?
COc1ccc(C2=Nn3c(nnc3-c3ccccc3Cl)SC2)cc1OCC1CC1	16µM*	.	.	?	?	2.9µM*
COc1ccc(S(=O)(=O)N(CCc2ccccc2)CC(=O)Nc2cc(C)cc(C)c2)cc1OC	.	.	.	i	.	i
O=C1C[C@H]2C=CCc3cccc(c32)CN1Cc1cccc(F)c1	.	.	.	i	.	i
COc1ccc(NC(=O)c2cccc(-c3ccc(O)cc3)c2)cn1	?	?	2.1µM*	i	?	?
C=CCC[C@@H](Cc1ccc(F)cc1)C(=O)OC[C@@H](Cc1c[nH]c2ccccc12)NC(=O)[C@H](CC=C)CC(=O)N(CCO)Cc1ccccc1	?	16µM*	?	21µM*	23µM*	?
CCc1ccc(N2CC(c3nc4ccccc4n3Cc3ccccc3C)CC2=O)cc1 (stereo not given)	.	.	.	i	.	i
O=C(CCCCCn1c(=S)[nH]c2cc3c(cc2c1=O)OCO3)N1CCN(C(=O)c2ccco2)CC1	1%	-24%	-3%	i	-181%[0.0737 µM]	i
COc1ccc(Br)cc1/C=N/Nc1ccccn1	?	-6%	-9%	i	23µM*	i
Cc1ccc(NC(=S)N(Cc2cccs2)Cc2cc3cc(C)ccc3[nH]c2=O)cc1	-6%	0%	-10%	i	16%	?
O=C(Nc1cccc(-c2nnc(-c3ccccc3)o2)c1)c1ccc(Br)o1	?	-22%	?	21µM*	-2%	i
N#Cc1c(Cl)cccc1N1CCSCC1	.	8%	-1%	23µM*	.	?
